Experimental data published in PubChem BioAssay AID504773 (Broad Institute, 2011).
Results with a measured potency or affinity are listed apart. The source made the active and inactive calls.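 The calls were made as follows: active = polarization signal falls with dose and the fitted half-maximal concentration is at or below ten times the sample's top valid dose; inconclusive = flat curve at 30 to 70% inhibition, or poor fit; inactive = signal rises, flat within 30%, or potency beyond limit.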

Biological target: Golgi-associated PDZ and coiled-coil motif-containing protein (Homo sapiens) (UniProt Q9HD26)
Assay: potency against CAL PDZ-peptide interaction – biochemical, fluorescence polarization, Cerulean-tagged CAL PDZ, cherry-picks, dose response (AID 504773)
Details: CAL PDZ-peptide binding, 1 h; series mostly up to 50 µM

outcome, inactive:
O=C1CN(C(=O)CC2C(=O)NCCN2Cc2ccccc2C(F)(F)F)CCN1 (centres undefined)
O=C(c1c(Cl)cccc1Cl)N1CCCCCC1
O=C(O)CC1(CC(=O)Nc2ccc(Br)cc2)CCCCC1
Cc1ccc(SCC(=O)NCc2ccc(F)cc2)cc1
COc1ccc(/C=N/NC(=O)c2cccc(C(F)(F)F)c2)cc1
S=C(NCCc1ccccc1)NC1CCC(NC(=S)NCCc2ccccc2)CC1 (centres undefined)
Cc1cccc(NS(=O)(=O)Cc2ccccc2)c1C
Cc1ccc(CN2CCN(Cc3nc4ccccc4nc3C)CC2CCO)cc1 (centres undefined)
O=C(CN1C(=O)NC2(CCCC2)C1=O)Nc1ccc(F)c(F)c1F
CSc1ccc(CNCCCSc2ncccn2)cc1
COc1ccc(C(C)=O)cc1COC(=O)CNC(=O)c1ccccc1F
Brc1cccc(CNCC2CCCO2)c1 (centres undefined)
COCC(=O)NNC(=O)c1ccc(OC)cc1
CCC(C)NC(=O)C1CCCN(C(=O)Nc2ccc(F)cc2)C1 (centres undefined)
CC1=NN(C(N)=S)C(=O)C1N=Nc1ccc(Cl)cc1 (centres undefined)
O=C(CCCn1c(=S)[nH]c2cc3c(cc2c1=O)OCO3)N1CCN(c2ccc(Cl)cc2)CC1
CCOC(=O)c1ccc(N=C2SC(C(=O)NC)CC(=O)N2Cc2ccc(F)cc2)cc1 (centres undefined)
CO[C@H]1O[C@H](C)[C@@H](O)C[C@H]1NC(=O)OCc1ccccc1
CCN(CC)S(=O)(=O)c1cc(C(=O)Oc2ccccc2OC)ccc1OC
